# PMC7862700, “An all-to-all approach to the identification of sequence-specific readers for epigenetic DNA modifications on cytosine”
# What was measured:
# Assay in all cases: DAPPL (digital affinity profiling via proximity ligation, sequencing); 10 mM Tris-HCl pH 7.5, 50 mM NaCl, 1 mM DTT, 4% glycerol, room temperature, 30 min; GST-TFs on glutathione beads, 16-mer random dsDNA library, 0.1% formaldehyde crosslink after washing; high values mean tight binding
# FEV = target: T1, FEV (Homo sapiens, UniProt Q99581 1-238); settings: protein: recombinant; tags: N-terminal GST; dsDNA, one strand shown
# T1 sequence: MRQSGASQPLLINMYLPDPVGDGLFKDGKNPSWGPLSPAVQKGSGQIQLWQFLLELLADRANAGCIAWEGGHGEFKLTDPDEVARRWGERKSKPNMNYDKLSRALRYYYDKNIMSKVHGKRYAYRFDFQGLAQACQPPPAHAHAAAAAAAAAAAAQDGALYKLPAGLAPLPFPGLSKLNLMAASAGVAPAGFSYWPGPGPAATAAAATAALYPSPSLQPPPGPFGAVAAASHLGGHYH
# Summary of the method: (§1)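 Human transcription factors fused to GST were expressed in yeast, captured on glutathione beads, given DNA barcodes and pooled with a GST-only negative control. Pools were incubated with 200 nmole of a 16-mer random double-stranded DNA library in Tris/NaCl/DTT/glycerol buffer at room temperature for 30 min. They were then washed, crosslinked with 0.1% formaldehyde, proximity-ligated (BsaI/T4 ligase, 1 h, 37 °C), PCR-amplified and sequenced on an Illumina NextSeq500. Binding signal is each 6-mer's read frequency for a factor divided by its frequency for the GST control.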
# ETV5 = ETV5 (Homo sapiens, UniProt P41161 1-510); settings: protein: recombinant; tags: N-terminal GST; dsDNA, one strand shown
# Chain of ETV5 (P41161 whole entry): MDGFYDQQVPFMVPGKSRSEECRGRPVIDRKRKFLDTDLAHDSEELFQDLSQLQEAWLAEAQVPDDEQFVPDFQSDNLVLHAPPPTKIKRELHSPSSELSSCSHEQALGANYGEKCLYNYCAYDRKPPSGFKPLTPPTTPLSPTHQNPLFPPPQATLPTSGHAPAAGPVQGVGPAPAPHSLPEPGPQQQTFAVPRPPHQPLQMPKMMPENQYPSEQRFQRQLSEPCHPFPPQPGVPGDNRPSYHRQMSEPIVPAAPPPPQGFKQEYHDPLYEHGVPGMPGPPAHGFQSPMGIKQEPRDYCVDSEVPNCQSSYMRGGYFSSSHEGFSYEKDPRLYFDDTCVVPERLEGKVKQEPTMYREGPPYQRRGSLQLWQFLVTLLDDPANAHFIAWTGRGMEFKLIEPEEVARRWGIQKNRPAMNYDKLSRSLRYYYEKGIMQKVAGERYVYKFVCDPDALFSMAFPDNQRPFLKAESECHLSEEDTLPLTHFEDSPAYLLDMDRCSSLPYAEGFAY
# Summary of the method: as §1
# HSF1 = HSF1 (Homo sapiens, UniProt Q00613 1-529); settings: protein: recombinant; tags: N-terminal GST; chain copies: 3; dsDNA, one strand shown
# Chain of HSF1 (Q00613 whole entry): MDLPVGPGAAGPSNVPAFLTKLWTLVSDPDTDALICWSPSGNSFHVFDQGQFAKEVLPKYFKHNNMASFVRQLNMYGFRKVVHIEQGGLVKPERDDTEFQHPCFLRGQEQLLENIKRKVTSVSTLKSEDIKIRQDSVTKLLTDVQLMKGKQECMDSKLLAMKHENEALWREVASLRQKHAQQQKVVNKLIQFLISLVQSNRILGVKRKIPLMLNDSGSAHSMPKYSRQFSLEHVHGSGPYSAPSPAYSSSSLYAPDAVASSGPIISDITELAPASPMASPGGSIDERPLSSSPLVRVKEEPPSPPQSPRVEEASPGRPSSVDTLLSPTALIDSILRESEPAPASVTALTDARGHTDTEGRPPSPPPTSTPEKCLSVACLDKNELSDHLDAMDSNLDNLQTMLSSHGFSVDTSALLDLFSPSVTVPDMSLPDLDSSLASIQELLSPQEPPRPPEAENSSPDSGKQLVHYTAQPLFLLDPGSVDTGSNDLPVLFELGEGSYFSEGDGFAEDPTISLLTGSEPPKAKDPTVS
# Summary of the method: as §1
# SPIC = target: T2, SPIC (Homo sapiens, UniProt Q8N5J4 1-248); settings: protein: recombinant; tags: N-terminal GST; dsDNA, one strand shown
# T2 sequence: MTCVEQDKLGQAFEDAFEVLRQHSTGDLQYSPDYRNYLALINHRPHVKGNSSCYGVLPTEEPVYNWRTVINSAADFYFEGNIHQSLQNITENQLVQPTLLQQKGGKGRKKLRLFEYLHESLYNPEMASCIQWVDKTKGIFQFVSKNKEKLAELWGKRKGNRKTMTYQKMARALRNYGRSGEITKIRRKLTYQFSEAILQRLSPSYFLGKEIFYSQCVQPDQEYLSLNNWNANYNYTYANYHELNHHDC
# Summary of the method: as §1
# ELF4 = ELF4 (Homo sapiens, UniProt Q99607 1-663); settings: protein: recombinant; tags: N-terminal GST; dsDNA, one strand shown
# Chain of ELF4 (Q99607 whole entry): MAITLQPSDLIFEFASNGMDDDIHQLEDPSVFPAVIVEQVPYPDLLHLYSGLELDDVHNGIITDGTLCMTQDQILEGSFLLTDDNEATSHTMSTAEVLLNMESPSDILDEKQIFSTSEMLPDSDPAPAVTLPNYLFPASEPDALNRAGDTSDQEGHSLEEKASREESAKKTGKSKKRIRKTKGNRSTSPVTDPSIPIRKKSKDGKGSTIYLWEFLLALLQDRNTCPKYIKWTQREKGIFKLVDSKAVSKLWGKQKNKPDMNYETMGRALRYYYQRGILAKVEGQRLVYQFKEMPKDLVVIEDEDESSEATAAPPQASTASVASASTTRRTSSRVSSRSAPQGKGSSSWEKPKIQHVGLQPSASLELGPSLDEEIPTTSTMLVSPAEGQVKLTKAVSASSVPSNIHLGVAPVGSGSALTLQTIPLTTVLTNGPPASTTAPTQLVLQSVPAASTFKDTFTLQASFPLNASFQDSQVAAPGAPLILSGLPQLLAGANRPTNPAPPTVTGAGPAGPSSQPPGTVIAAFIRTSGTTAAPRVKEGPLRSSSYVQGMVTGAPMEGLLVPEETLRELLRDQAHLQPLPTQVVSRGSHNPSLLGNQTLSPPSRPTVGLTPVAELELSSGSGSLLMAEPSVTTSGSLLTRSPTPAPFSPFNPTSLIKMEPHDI
# Summary of the method: as §1
# ELK4 = target: T3, ELK4 (Homo sapiens, UniProt P28324-2 1-405); settings: protein: recombinant; tags: N-terminal GST; dsDNA, one strand shown
# T3 sequence: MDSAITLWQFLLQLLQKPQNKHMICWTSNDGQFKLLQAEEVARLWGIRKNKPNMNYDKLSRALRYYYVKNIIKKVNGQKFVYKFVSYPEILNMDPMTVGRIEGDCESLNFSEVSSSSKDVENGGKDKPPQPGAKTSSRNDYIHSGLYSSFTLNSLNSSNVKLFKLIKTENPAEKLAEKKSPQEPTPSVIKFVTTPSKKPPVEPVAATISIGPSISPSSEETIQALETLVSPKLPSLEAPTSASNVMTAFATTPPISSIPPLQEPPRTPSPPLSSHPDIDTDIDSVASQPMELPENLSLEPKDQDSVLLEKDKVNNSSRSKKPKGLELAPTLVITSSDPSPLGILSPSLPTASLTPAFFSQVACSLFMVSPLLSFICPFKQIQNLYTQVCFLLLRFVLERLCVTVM
# Summary of the method: as §1
# ETV2 = target: T4, ETV2 (Homo sapiens, UniProt O00321 1-342); settings: protein: recombinant; tags: N-terminal GST; dsDNA, one strand shown
# T4 sequence: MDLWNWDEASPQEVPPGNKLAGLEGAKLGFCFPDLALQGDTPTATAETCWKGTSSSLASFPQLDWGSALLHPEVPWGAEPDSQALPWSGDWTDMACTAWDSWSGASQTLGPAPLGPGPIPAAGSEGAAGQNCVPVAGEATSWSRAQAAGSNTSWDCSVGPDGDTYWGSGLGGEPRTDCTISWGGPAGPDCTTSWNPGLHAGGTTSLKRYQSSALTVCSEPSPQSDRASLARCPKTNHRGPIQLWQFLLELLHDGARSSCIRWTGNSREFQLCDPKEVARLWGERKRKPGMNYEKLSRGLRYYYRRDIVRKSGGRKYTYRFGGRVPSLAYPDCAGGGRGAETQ
# Summary of the method: as §1
# ELF3 = target: T5, ELF3 (Homo sapiens, UniProt P78545 1-371); settings: protein: recombinant; tags: N-terminal GST; dsDNA, one strand shown
# T5 sequence: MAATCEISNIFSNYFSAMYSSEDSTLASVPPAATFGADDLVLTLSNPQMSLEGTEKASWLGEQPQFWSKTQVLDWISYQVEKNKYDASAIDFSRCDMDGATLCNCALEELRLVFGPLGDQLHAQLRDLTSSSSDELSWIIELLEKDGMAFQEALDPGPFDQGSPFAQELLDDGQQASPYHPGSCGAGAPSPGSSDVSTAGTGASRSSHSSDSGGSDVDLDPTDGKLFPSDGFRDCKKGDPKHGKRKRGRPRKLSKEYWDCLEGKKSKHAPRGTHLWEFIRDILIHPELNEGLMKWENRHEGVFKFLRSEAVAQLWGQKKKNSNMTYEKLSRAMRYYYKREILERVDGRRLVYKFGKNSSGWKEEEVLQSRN
# Summary of the method: as §1
# CRX = CRX (Homo sapiens, UniProt O43186 1-299); settings: protein: recombinant; tags: N-terminal GST; dsDNA, one strand shown
# Chain of CRX (O43186 whole entry): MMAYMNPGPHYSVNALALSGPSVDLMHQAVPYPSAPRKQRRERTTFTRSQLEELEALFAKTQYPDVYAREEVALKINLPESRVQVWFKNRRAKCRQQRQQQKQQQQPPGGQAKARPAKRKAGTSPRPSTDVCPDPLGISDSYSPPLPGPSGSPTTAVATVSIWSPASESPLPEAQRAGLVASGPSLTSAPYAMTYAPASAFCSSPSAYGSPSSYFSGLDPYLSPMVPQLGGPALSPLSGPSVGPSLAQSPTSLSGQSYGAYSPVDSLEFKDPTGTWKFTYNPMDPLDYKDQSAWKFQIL
# Summary of the method: as §1
# ETV1 = ETV1 (Homo sapiens, UniProt P50549 1-477); settings: protein: recombinant; tags: N-terminal GST; dsDNA, one strand shown
# Chain of ETV1 (P50549 whole entry): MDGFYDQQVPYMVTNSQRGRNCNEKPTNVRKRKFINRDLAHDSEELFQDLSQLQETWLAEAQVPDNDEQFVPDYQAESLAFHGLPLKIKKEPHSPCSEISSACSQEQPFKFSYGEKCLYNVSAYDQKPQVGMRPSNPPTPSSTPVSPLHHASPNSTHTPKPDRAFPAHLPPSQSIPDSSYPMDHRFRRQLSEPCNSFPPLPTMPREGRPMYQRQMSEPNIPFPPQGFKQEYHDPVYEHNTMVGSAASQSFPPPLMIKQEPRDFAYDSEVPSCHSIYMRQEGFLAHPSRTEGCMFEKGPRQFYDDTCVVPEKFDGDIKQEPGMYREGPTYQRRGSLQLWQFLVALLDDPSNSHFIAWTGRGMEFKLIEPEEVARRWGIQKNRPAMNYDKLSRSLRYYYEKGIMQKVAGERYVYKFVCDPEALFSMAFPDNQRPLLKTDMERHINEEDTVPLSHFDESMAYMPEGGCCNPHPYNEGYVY
# Summary of the method: as §1
# ERF = target: T6, ERF (Homo sapiens, UniProt P50548 1-548); settings: protein: recombinant; tags: N-terminal GST; dsDNA, one strand shown
# T6 sequence: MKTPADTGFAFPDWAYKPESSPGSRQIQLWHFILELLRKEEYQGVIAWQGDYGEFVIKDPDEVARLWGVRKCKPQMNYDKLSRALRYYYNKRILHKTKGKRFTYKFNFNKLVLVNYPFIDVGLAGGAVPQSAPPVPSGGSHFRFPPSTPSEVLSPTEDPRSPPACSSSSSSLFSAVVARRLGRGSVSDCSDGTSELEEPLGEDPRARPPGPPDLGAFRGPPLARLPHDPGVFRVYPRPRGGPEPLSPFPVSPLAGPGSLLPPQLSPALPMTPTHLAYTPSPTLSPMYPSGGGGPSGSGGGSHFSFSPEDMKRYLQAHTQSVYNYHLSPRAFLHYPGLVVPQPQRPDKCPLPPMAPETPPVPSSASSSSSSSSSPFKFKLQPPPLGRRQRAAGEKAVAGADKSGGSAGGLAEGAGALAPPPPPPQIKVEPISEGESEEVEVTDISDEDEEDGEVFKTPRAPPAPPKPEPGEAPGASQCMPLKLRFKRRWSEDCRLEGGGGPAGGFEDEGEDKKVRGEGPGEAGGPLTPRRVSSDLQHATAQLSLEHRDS
# Summary of the method: as §1
# ETV3L = target: T7, ETV3L (Homo sapiens, UniProt Q6ZN32 1-361); settings: protein: recombinant; tags: N-terminal GST; dsDNA, one strand shown
# T7 sequence: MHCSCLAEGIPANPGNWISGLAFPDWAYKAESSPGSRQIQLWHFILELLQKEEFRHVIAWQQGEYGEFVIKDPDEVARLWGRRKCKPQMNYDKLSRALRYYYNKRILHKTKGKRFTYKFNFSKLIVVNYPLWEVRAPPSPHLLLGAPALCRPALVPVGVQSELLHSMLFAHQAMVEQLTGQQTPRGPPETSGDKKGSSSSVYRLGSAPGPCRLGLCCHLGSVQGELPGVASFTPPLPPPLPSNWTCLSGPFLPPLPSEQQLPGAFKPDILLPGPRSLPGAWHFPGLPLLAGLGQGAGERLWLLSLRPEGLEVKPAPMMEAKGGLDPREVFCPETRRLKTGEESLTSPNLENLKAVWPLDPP
# Summary of the method: as §1
# ETS2 = target: T8, ETS2 (Homo sapiens, UniProt P15036 1-469); settings: protein: recombinant; tags: N-terminal GST; dsDNA, one strand shown
# T8 sequence: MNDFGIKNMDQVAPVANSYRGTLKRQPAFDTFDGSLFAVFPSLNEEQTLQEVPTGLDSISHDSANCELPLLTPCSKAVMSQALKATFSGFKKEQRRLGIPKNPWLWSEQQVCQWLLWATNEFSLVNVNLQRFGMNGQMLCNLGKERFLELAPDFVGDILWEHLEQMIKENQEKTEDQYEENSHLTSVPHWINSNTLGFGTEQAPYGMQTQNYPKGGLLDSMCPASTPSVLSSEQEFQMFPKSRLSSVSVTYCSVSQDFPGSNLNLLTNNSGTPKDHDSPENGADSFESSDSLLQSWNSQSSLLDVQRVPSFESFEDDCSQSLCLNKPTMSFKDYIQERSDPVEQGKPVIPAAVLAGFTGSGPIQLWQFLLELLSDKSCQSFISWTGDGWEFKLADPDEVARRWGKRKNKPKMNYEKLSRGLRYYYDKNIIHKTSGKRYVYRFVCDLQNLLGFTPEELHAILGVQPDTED
# Summary of the method: as §1
# SPDEF = target: T9, SPDEF (Homo sapiens, UniProt O95238 1-335); settings: protein: recombinant; tags: N-terminal GST; dsDNA, one strand shown
# T9 sequence: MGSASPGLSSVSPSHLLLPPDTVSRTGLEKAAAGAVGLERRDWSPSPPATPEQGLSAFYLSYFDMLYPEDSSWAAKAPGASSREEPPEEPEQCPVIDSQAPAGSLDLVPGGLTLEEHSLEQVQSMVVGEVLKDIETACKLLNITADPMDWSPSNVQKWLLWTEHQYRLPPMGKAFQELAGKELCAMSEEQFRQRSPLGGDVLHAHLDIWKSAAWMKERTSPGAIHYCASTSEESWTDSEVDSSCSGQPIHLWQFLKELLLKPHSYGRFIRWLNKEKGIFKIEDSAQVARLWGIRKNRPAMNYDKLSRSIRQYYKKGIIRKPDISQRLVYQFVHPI
# Summary of the method: as §1
# ETV7 = target: T10, ETV7 (Homo sapiens, UniProt Q9Y603 1-341); settings: protein: recombinant; tags: N-terminal GST; dsDNA, one strand shown
# T10 sequence: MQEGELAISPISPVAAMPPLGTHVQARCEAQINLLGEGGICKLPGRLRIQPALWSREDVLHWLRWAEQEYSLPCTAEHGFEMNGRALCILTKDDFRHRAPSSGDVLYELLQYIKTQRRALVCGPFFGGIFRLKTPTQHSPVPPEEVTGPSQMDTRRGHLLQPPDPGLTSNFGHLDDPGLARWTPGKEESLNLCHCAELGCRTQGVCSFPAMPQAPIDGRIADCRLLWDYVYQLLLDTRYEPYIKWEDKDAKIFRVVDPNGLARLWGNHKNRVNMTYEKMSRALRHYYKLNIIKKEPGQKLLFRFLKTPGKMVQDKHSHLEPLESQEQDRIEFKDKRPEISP
# Summary of the method: as §1
# ELF5 = target: T11, ELF5 (Homo sapiens, UniProt Q9UKW6-2 1-255); settings: protein: recombinant; tags: N-terminal GST; dsDNA, one strand shown
# T11 sequence: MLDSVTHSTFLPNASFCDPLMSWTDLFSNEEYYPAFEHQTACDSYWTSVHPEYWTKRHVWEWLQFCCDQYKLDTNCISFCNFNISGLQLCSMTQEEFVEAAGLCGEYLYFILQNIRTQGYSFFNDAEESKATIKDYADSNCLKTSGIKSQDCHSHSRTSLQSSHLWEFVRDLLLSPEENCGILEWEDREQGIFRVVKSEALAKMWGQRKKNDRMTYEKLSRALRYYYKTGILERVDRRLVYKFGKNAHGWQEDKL
# Summary of the method: as §1
# ETV3 = target: T12, ETV3 (Homo sapiens, UniProt P41162-2 1-143); settings: protein: recombinant; tags: N-terminal GST; dsDNA, one strand shown
# T12 sequence: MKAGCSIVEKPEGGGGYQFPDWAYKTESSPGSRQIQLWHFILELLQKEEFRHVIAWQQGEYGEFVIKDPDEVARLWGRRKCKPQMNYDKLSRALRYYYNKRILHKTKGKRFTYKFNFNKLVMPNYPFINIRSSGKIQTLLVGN
# Summary of the method: as §1
# ETV6 = ETV6 (Homo sapiens, UniProt P41212 1-452); settings: protein: recombinant; tags: N-terminal GST; dsDNA, one strand shown
# Chain of ETV6 (P41212 whole entry): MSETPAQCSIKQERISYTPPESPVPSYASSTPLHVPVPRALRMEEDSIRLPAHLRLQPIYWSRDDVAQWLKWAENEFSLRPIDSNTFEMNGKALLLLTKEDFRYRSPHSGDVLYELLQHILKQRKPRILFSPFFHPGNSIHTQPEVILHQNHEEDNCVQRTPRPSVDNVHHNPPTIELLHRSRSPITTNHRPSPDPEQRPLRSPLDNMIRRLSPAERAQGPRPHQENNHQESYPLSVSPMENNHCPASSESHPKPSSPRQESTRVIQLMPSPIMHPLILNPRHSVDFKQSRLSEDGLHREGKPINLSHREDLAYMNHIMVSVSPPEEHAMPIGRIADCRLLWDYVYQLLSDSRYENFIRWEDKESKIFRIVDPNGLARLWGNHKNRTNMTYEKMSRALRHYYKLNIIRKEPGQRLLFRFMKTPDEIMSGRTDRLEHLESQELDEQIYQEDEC
# Summary of the method: as §1
sequence,measurement,setting,value
TACCAC,binding signal,FEV,"1.3 fold enrichment (6-mer frequency, TF over GST control)"
same,binding signal,ETV5,"1.19 fold enrichment (6-mer frequency, TF over GST control)"
same,binding signal,HSF1,"1.12 fold enrichment (6-mer frequency, TF over GST control)"
same,binding signal,SPIC,"1.25 fold enrichment (6-mer frequency, TF over GST control)"
same,binding signal,ELF4,"1.23 fold enrichment (6-mer frequency, TF over GST control)"
same,binding signal,ELK4,"1.18 fold enrichment (6-mer frequency, TF over GST control)"
same,binding signal,ETV2,"1.2 fold enrichment (6-mer frequency, TF over GST control)"
same,binding signal,ELF3,"1.25 fold enrichment (6-mer frequency, TF over GST control)"
same,binding signal,CRX,"1.17 fold enrichment (6-mer frequency, TF over GST control)"
same,binding signal,ETV1,"1.24 fold enrichment (6-mer frequency, TF over GST control)"
same,binding signal,ERF,"1.21 fold enrichment (6-mer frequency, TF over GST control)"
same,binding signal,ETV3L,"1.26 fold enrichment (6-mer frequency, TF over GST control)"
same,binding signal,ETS2,"1.27 fold enrichment (6-mer frequency, TF over GST control)"
same,binding signal,SPDEF,"1.16 fold enrichment (6-mer frequency, TF over GST control)"
same,binding signal,ETV7,"1.15 fold enrichment (6-mer frequency, TF over GST control)"
same,binding signal,ELF5,"1.29 fold enrichment (6-mer frequency, TF over GST control)"
same,binding signal,ETV3,"1.2 fold enrichment (6-mer frequency, TF over GST control)"
same,binding signal,ETV6,"1.21 fold enrichment (6-mer frequency, TF over GST control)"
